# The sample as a whole holds a higher share of hits than the screen did.
# MARV entry inh: inhibitors of Marburg virus binding or cell entry. actives 1.8% (n = 300,000). Marburg virus pseudotyped entry inhibition, cell reporter. Potency, µM (top dose mostly 37.8 µM), inactives show at the highest dose activity change, negative = inhibition, usual class: inhibitors. AID 540276; calls by dose curve; tested in HEK293 cells; note: potency is the fitted concentration of half-maximal effect; % is set by controls: 0 for no effect and ±100 for the full control effect
# Shiga toxin inh: Shiga toxin inhibition | Vero cells, Shiga toxin protein synthesis inhibition reporter | inhibition, % at 38.7 µM | actives 9.2% (n = 290,000) | AID 2315; in the data active = inhibition mostly above about 28%, no sharp cut-off; inactive = mostly below about 43%; note: 0% is about no effect
# CHX counter: affects cycloheximide protein synthesis inhibition readout, counter-screen; cell reporter, cycloheximide protein synthesis inhibition counterscreen; max response, %; actives 12% (n = 300,000); AID 2314; in the data active = max response mostly above about 13%, no sharp cut-off; inactive = mostly below about 14%; note: read at 38.3 µM for the half of the compounds with a filed dose; 0% is about no effect
# Lassa entry inh: Lassa virus entry inhibition. Lassa virus pseudotype entry inhibition, cell reporter. Potency, µM (titrated, usually from 37.9 µM), for the others: at the top dose activity change, negative = inhibition, actives largely listed as inhibitors. actives 1.2% (n = 300,000). AID 540256; calls by dose curve; tested in HEK293 cells; note: potency is the fitted concentration of half-maximal effect; % is set by controls: 0 for no effect and ±100 for the full control effect; nearly all actives have a fitted effect of over 50% in size
# AMA1-RON2 inh: AMA1-RON2 (P. falciparum) interaction inhibition; AlphaScreen AMA1-biotinylated RON2 peptide binding; Potency, µM (top dose mostly 58.2 µM), for the others: at the highest dose activity change, negative = inhibition, usual class: inhibitors; actives 0.2% (n = 360,000); AID 720542; active = well fitted inhibition curve with a large enough effect; inconclusive = small, poorly fitted or top-dose-only effect; inactive = no such curve, though single readings can be large or run the other way;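 note: potency is the fitted concentration of half-maximal effect; 0% = vehicle wells and -100% = peptide control; nearly all actives have a fitted effect of over 45% in size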
#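 AMA1 (3D7) with his tag at 25 nM final met compounds first, then biotinylated RON2 peptide at 25 nM; detection used donor plus acceptor beads, 10 µg/mL apiece, read by AlphaScreen after 30 min at room temperature.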
# Active calls of the source: *; ? = inconclusive; / = no result given; + = active, no number; [ ] = remark or other dose.
SMILES,MARV entry inh,Shiga toxin inh,CHX counter,Lassa entry inh,AMA1-RON2 inh
CN(N=Nc1cccc([N+](=O)[O-])c1)c1ccccc1,?,87.7*,56.6*,0.6%[46.1 µM],-6.3%
CC(C)C[C@H](NC(=O)[C@H](CCCCN)NC(=O)CNC(=O)[C@H](CC(C)C)NC(=O)[C@@H](N)C(C)C)C(=O)N[C@@H](CO)C(=O)N[C@@H](CCC(N)=O)C(=O)N[C@@H](CCC(=O)O)C(=O)N[C@@H](CC(C)C)C(=O)N[C@@H](Cc1cnc[nH]1)C(=O)N[C@@H](CCCCN)C(=O)N[C@@H](CC(C)C)C(=O)N[C@@H](CCC(N)=O)C(=O)N[C@H](C(=O)N[C@@H](Cc1ccc(O)cc1)C(=O)N1CCC[C@H]1C(=O)N[C@@H](CCCNC(=N)N)C(=O)N[C@H](C(=O)N[C@@H](CC(N)=O)C(=O)N[C@H](C(=O)NCC(=O)N[C@@H](CO)C(=O)NCC(=O)N[C@H](C(=O)N1CCC[C@H]1C(N)=O)[C@@H](C)O)[C@@H](C)O)[C@@H](C)O)[C@@H](C)O,/,7.5,-6.9,/,/
CCC(=O)N=c1sc2cc([N+](=O)[O-])ccc2n1CCOC,9.1%,10.2,4.5,1.9%,1.5%
N#Cc1ccc(C(=O)OCC(=O)Nc2cccnc2Cl)cc1,/,/,/,/,-5.1%
COc1ccc(NC(=O)C(=S)NC2CCCCC2)cc1,?,117.6*,47.1*,?,24.5%
Cc1ccccc1NC(=S)N(CCN1CCOCC1)Cc1ccccc1F,?,-8.3,5.7,6.9%,-1.0%
Cc1cc(C(=O)COC(=O)c2ccc([N+](=O)[O-])o2)c(C)n1CC1CCCO1 (stereo not given),-15.7%,123.0*,49.4*,14.0%,-9.1%
CN(CC(=O)Nc1ccccc1Cl)C(=O)c1cccc(S(=O)(=O)N2CCN(c3ccc(F)cc3)CC2)c1,/,139.4*,58.2*,/,0.0%
CCN(CC)S(=O)(=O)c1cccc(C(=O)N[C@H](C(=O)OCC(=O)Nc2ccccc2)C(C)C)c1,-4.3%,15.9,14.7*,-2.2%,4.2%
CNC(=S)NNC(=O)c1ccccc1F,28.8%[46.1 µM],43.4,-4.7,14.3%,87.9%
CC(C)N1CCC2(CC1)Oc1ccc(Br)cc1C1CC(c3cccnc3)=NN12 (stereo not given),/,61.4*,26.0*,/,6.1%
O=Cc1cc(-c2ccccc2)[nH]c1-c1ccccc1,9.3%[46.1 µM],/,23.7*,21.0%[46.1 µM],2.1%
COc1cccc(Cc2nc3ccccc3nc2SCC(=O)N2CCCCC2C)c1 (stereo not given),/,/,/,11.2µM*,/
O=C(CNC(=O)c1ccc(Br)o1)NCc1ccc(Cl)cc1Cl,0.0%,-15.4,-4.2,-1.3%,3.8%
Cc1cc(C)c(NC(=O)C2CSCCS2)c(C)c1 (stereo not given),?,57.1*,20.2*,12.2%,4.3%
Cc1nc(Nc2ccccc2)sc1C(=O)c1ccc(F)cc1,-3.5%,142.9*,67.2*,?,-2.8%
CCOC(=O)C1=C2NC(=O)c3ccccc3N2C(=O)C1,28.7%[46.1 µM],-1.1,4.2,14.4%,4.4%
Oc1ccc(N=Nc2ccc(Br)cc2)c(O)c1,/,84.3*,48.0*,/,-8.4%
O=C(C#Cc1ccccc1)c1ccco1,?,-14.7,-7.0,11.2µM*,-5.1%
COc1ccc(/C=N/Nc2nc(-c3cccc(S(=O)(=O)N4CCCC4)c3)cs2)cc1OC,?,+,14.8,-9.0%,15.5%
Cn1c(Cc2cccs2)nnc1SCC(=O)Nc1ccccc1F,0.1%,/,/,12.5%,19.7%
CC(C)Cn1c(=O)c2ccccc2n2c(CCC(=O)Nc3cccc(Cl)c3)nnc12,-3.7%[46.1 µM],/,/,/,/
COc1ccc(-c2nn(-c3ccccc3)cc2C(=O)NC(=S)N2CCOCC2)cc1OC,/,/,/,/,89.9%
C#CCSc1nnc(C)c(C)n1,/,/,/,/,-1.4%
Cc1cc(COc2ccccc2OCc2cc(C)no2)on1,26.0%,-1.9,0.5,1.6%,-1.0%
SMILES,MARV entry inh,Shiga toxin inh,CHX counter,Lassa entry inh,AMA1-RON2 inh
Cc1ccc(-n2c(CCC(=O)O)ccc2-c2cccs2)cc1,?,97.2*,25.1*,8.7%[14.3 µM],0.3%
COc1ccc2nc(N3CCOCC3)cc(C)c2c1,?,60.6*,32.7*,?,0.8%
CCN1C(=NCCCOC(C)C)N[C@@H](CCc2ccccc2)[C@H](C(=O)OC)[C@H]1C,2.8%[14.2 µM],/,/,/,/
Cc1ccc(S(=O)(=O)N2CCN(C(=O)COC(=O)c3ccccc3OC(F)F)CC2)c(C)c1,/,/,/,/,-2.5%
O=C(OC1CCN(c2ncc(C(F)(F)F)cc2Cl)CC1)c1ccc(Cl)cc1,-0.9%,-6.3,-1.4,10.7%,?
Nc1nc(Nc2ccccc2F)sc1C(=O)c1ccccc1,/,57.3*,50.3*,/,-12.9%
CN(C)c1ccc(/C=N/n2ncc3ccccc32)cc1,10.3µM*,97.7*,38.8*,13µM*,74.2%
O=C(Nc1ccc(Cl)cc1F)c1cccc2ccccc12,-0.7%[46.1 µM],33.7*,26.5*,-9.0%[46.1 µM],-2.1%
c1ccc2c(c1)NC(c1ccncc1)n1c-2nc2ccccc21 (stereo not given),?,34.9,1.2,-18.3%,-9.5%
COC1C(C)OC(OC2CC(C)(O)Cc3cc4c(c(O)c32)C(=O)c2c(O)cc3c(c2C4=O)OC2OC3(C)C(O)C(N(C)C)C2O)C(OC)C1(C)OC (stereo not given),?,/,/,?,-9.2%
COc1ccc2c(c1)Cc1sc(NC(=O)c3cccs3)nc1-2,?,149.1*,74.0*,37.5%,-2.1%
CCOC(=O)N1CCN(c2c(N3CCN(C(=O)OCC)CC3)c(=O)c2=O)CC1,/,-8.5,1.0,/,15.3%
CC1CC(C)CN(C(=O)CN2C(=O)NC3(CCCCCCC3)C2=O)C1 (stereo not given),/,/,/,/,-5.2%
COc1ccc2oc(C(=O)OCC(=O)NCc3ccco3)c(C)c2c1,-26.6%[46.1 µM],/,/,?,12.5%
COc1ccc(CN2CCN(C(=O)c3ccc(S(=O)(=O)NCc4ccco4)cc3)CC2)cc1,0.316µM*,/,/,?,-18.5%
COc1cc(/C=N/NC(=O)c2cccnc2)ccc1OS(=O)(=O)c1ccc(C)cc1,-18.1%,1.3,5.9,1.2%,-2.6%
CC(C)OC(=O)NCCOC(=O)Nc1cccc(Cl)c1,15.2%,36.0,16.4,4.4%,3.6%
CCOc1cccc(/C=C2\NC(=S)N(c3ccccc3)C2=O)c1O,/,55.3*,42.0*,/,42.2%
N#C/C(=C/c1cccs1)c1nc2ccccc2[nH]1,?,64.0*,64.8*,11.9%,7.7%
Cc1ccccc1C(=O)NCCN1CCC(n2c(=O)[nH]c3ccccc32)CC1,/,/,/,/,19.1%
COc1ccc(C(=O)NNC(=O)C23CC4CC(CC(C4)C2)C3)c(OC)c1,18.6%[46.1 µM],41.2,21.1*,24.5%,25.0%
Cc1cccc(NC(=O)[C@@H](CC(C)C)NC(=O)[C@@H]2Cc3ccccc3CN2)c1,/,18.3,14.8,/,46.0%
C/C(=N\NC(=O)C(C)Oc1ccc([N+](=O)[O-])cc1)c1ccccn1 (stereo not given),?,-7.0,-2.9,11.6µM*,-68.2%
COc1ccc(NC(=O)C2(S(=O)(=O)c3ccc(C)cc3)CC2)c(OC)c1,?,/,/,-8.1%[46.1 µM],/
Oc1ccc(-c2nc3ccccc3s2)cc1,/,32.2,32.0*,/,0.0%
SMILES,MARV entry inh,Shiga toxin inh,CHX counter,Lassa entry inh,AMA1-RON2 inh
O=C(/C=C/c1ccc(N2CCCCC2)c([N+](=O)[O-])c1)c1ccc(O)cc1,?,54.9*,46.7*,-62.2%[46.1 µM],?
N#C/C(=C\c1ccc(O)cc1)C(=O)NCc1ccccc1,-0.6%[46.1 µM],-4.8,1.8,-4.0%[46.1 µM],-3.4%
O=C(Nc1ccc(NC(=O)c2sc3ccccc3c2Cl)cc1Cl)c1ccco1,2.4%,-13.9,21.7,25.2%[14.3 µM],4.2%
C/C(=C\c1ccc(N)cc1)c1nc2ccccc2[nH]1,/,61.0*,49.3*,/,-1.9%
O=C(c1ccccc1)c1cc2cc(Cl)ccc2[nH]1,24.7%[46.1 µM],39.7*,32.2*,19.1%[46.1 µM],-6.6%
CCOC(=O)c1cc2c(s1)-c1ccccc1CC2,?,67.3*,36.6*,3.2%,73.5%
COc1cc(O)c(CC=C(C)C)c(O)c1C(=O)CCc1ccc(O)cc1,/,25.9*,-5.7,/,-11.7%
CC(CNC(=O)c1ccc2nc(CCc3ccccc3)oc2c1)c1ccccc1 (stereo not given),/,/,/,-28.1%[46.1 µM],/
O=C(Nc1ccc(Br)c(C(F)(F)F)c1)c1ccccc1,-15.0%,20.7,45.8*,?,0.7%
